Screening data: PubChem BioAssay, National Center for Advancing Translational Sciences (NCATS)
IMPase inh: qHTS Assay for Identifying the Cell-Membrane Permeable IMPase Inhibitors; CHO-M1 cells, IP1 accumulation, HTRF TR-FRET ratio; inhibition (IP1 accumulation), % at 46.1 µM; 120,000 tested, under 10 active; active = well fitted curve in the direction sought with a large enough effect in the signal ratio, not every such curve was filed as active; inconclusive = small, poorly fitted or top-dose-only effect, or a change in a side signal; inactive = no such curve, though single readings can be large or run the other way; the % refers to the signal ratio;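 also: cells stimulated with carbachol in lithium chloride buffer; plate controls were DMSO basal wells for no effect and reference inhibitor wells for full effect; higher means more IMPase inhibition seen as more IP1 and lower FRET ratio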
Target sequence (P97697 whole entry, looked up): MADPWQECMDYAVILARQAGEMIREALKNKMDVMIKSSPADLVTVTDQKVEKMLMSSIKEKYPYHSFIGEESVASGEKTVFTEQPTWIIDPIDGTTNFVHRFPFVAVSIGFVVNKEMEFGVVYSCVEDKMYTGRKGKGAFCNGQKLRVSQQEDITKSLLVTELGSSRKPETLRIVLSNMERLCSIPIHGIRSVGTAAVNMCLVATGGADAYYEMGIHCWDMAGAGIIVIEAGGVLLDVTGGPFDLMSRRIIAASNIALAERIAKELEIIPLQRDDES
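Elevated IP1 in lysates lowers TR-FRET signal (665/620 ratio and 620 channel reported). Cells were CHO-M1, given carbachol (50 uM as added) plus 50mM LiCl, pH 7.4, 30 min, 37C; compounds titrated up to 46 uM; AC50 by Hill equation.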
HPGD inh: qHTS Assay for Inhibitors of HPGD (15-Hydroxyprostaglandin Dehydrogenase); 15-hydroxyprostaglandin dehydrogenase [NAD(+)] (Homo sapiens), P15428; purified HPGD, NADH fluorescence kinetic, PGE2 substrate; Potency, µM, for inactives: top-dose activity change, negative = inhibition, hits mostly inhibitors; 150,000 compounds, 4.3% hits; AID 894, 2007; also: potency is read from the fitted curve at half-maximal effect
Target sequence (P15428 whole entry, looked up): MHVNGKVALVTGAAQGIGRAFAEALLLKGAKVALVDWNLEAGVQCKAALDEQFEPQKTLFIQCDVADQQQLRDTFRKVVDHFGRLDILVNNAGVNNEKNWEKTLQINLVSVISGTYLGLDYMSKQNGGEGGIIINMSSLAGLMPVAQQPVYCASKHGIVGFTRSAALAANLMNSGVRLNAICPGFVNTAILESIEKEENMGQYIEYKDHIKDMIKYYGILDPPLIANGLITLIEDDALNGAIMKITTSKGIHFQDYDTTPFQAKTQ
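20 nM HPGD preincubated 15 min at room temperature with compound in 50 mM Tris-HCl pH 8, 0.01% Tween 20. Started with 1 mM NAD+ and 30 uM prostaglandin E2; NADH fluorescence (360/450 nm) read 5 times over 30-s intervals, last minus first.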
ALDH1A1 inh: qHTS Assay for Inhibitors of Aldehyde Dehydrogenase 1 (ALDH1A1) | Aldehyde dehydrogenase 1A1 (Homo sapiens), P00352 | Purified ALDH1A1, NADH fluorescence, propionaldehyde substrate | Potency, µM (titrated, usually from 75.3 µM), without a hit: at the highest dose activity, negative = inhibition, usual class: inhibitors | 220,000 compounds, 7.3% hits;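 also: potency is read from the fitted curve at half-maximal effect; plate controls were no enzyme wells and a reference inhibitor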
* hit, by the source's call; ? = inconclusive; · = no result shown; [ ] = dose if it differs, or a comment. A selection: hits, their analogues and other compounds. The true share with any hit is near 9%. Unless noted, calls follow the shape of the dose curve; as a rule, active = well fitted inhibition curve with a large enough effect (not every such curve was filed as active); inconclusive = small, poorly fitted or top-dose-only effect, or another doubt; inactive = no such curve, though single readings can be large or run the other way. Unless noted, % is scaled to controls: 0 for no effect and ±100 for the full control effect.

SMILES	IMPase inh	HPGD inh	ALDH1A1 inh
CCOC(=O)N1CCN(C(=O)CCNS(=O)(=O)c2ccc3c(c2)c(=O)n(C)c(=O)n3C)CC1	·	·	-6%
COc1ccc(C(C)=O)cc1COC(=O)c1cnc(Cl)c(Cl)c1	·	·	1.4µM*
O=C(Nc1ccc(S(=O)(=O)N2CCCC2)cc1)c1ccc2c(=O)n3c(nc2c1)CCCCC3	·	-12%	?
CC1CC[C@@]2(OC1)OC1CC3C4CC[C@H]5CC(O)CC[C@@]5(C)C4CC[C@]3(C)C1C2C (stereo partly specified)	·	-11%	1%
CC(C)CNC(=O)[C@H](Cc1ccccc1)NC(=O)c1ccco1	2	-7%	40µM*
COc1ccc2c(c1)C(=O)[C@H](OC(=O)Nc1cc(OC)c(OC)c(OC)c1)[C@@H](c1ccc(OC)c(Br)c1)O2	·	-8%	4%
Cc1c(-c2ccccc2)sc(Br)c1C(=O)N1CCOCC1	4	1.6µM*	13%
O=C(c1ccccc1)n1c(=S)nc2ccccn21	8	·	-2%
CCOc1ccc(NC(=O)CNc2ccc(C)cc2Cl)cc1	-1	-12%	3%
O=C(Nc1cccc(-c2cnc3ccccc3n2)c1)c1ccco1	0	-23%	25µM*
CNc1nc(-c2cccnc2)nc2ccccc12	·	·	0%
CCOC(CCn1c(SCC(=O)Nc2cc(C)on2)nc2ccccc2c1=O)OCC	·	·	-2%
NC(=O)C1(NC(=O)[C@@H]2CC3(CC(c4cccc(NC(=O)[C@@H]5CCC(=O)N5)c4)=NO3)CN2C(=O)c2ccccc2)CC1 (stereo partly specified)	-4	-1%	3%
COc1ccc(-n2c(=S)[nH]c3cc(C(=O)NCCCN4CCCC4=O)ccc3c2=O)cc1	-4	-9%	18µM*
O=C(c1n[nH]c2ccccc12)N1CCN(c2ccc(F)cc2)CC1	·	·	5%
CCCC(=O)NC(=S)Nc1ccccc1C(F)(F)F	24	-14%	?
COCC(=O)N1CCC2(CC1)CN(c1ccncc1)C2	·	-5%	1%
Cc1cc(N2CCC(C)CC2)c(F)cc1[N+](=O)[O-]	10	-15%	10µM*
COc1ccc(NC(=O)C2=C(C)Nc3nc(CCCO)nn3C2c2ccc(OC)c(OC)c2)cc1 (stereo unspecified)	·	·	-7%
CCn1cc(Br)c(C(=O)Nc2ccc(OC)cc2)n1	-12	-3%	4%
O=C(O)c1ccccc1NC(=O)N1c2ccccc2Sc2ccccc21	-12	·	·
Cc1ccc(C(=O)NCc2nnc(SCC(=O)NC(C)c3ccccc3)n2C)cc1 (stereo unspecified)	·	·	-8%
CCCN1CN(Cc2ccccc2)CNC1=S	4	-4%	2%
O=C(Nc1ccc(Br)c(Cl)c1)C1CC1	8[1.84 µM]	18µM*	-13%
O=[N+]([O-])c1ccccc1NCCNc1ncc(C(F)(F)F)cc1Cl	-9[1.84 µM]	-16%	8%
SMILES	IMPase inh	HPGD inh	ALDH1A1 inh
COc1ccc(C2CC(C(F)(F)F)n3nc(C(=O)O)c(Br)c3N2)cc1 (stereo unspecified)	0	-13%	4%
CC(C)n1cc(C(=O)c2ccccc2O)cc(C#N)c1=O	·	·	-11%
COc1cccc(-c2nc(NCc3cnc(C)cn3)c3ccccc3n2)c1	·	-10%	6%
COCCNC(=O)C(c1ccc(C)o1)N(C(=O)c1snc(C(N)=O)c1N)c1cc(C)cc(C)c1 (stereo unspecified)	10	-21%	-8%
NNC(=O)c1ccc(N2CCc3ccccc32)c([N+](=O)[O-])c1	·	·	1.6µM*
CCNc1nc(NCC)nc(N(n2cnnc2)S(=O)(=O)c2ccc(C)cc2)n1	·	-5%	?
Cn1c(=O)[nH]c(=O)c2c1nc(Br)n2CCCSc1nc2ccccc2o1	7	22µM*	?
Cc1ccc(C2/C(=C(/O)c3cnn(-c4ccccc4)c3C)C(=O)C(=O)N2CCN2CCOCC2)o1 (stereo unspecified)	3	-18%	7.9µM*
CCOc1cc(/C=C(\C#N)c2[nH]nc(N)c2C#N)ccc1O	4	25µM*	?
CCOC(=O)Cc1c(C)nc(Cc2ccc(OC(C)C)cc2)[nH]c1=O	·	·	4%
CC(=O)c1ccc(NS(=O)(=O)c2cccc(C)c2)cc1	-8	?	?
CCC(C)(NC=O)C(=O)Nc1c(C)cccc1C (stereo unspecified)	·	·	-4%
O=C(CCCn1c(=O)[nH]c2ccsc2c1=O)N1CCCCC1	-4	14µM*	-7%
CCCNC(=O)c1cc(-c2ccc(OC)cc2)n(CCCOC)c1C	-12	8.9µM*	?
Cc1c(C(=O)NCCN2CCOCC2)oc2ccc(S(=O)(=O)N3CCCCCC3)cc12	16	-17%	25µM*
CCN(CC)c1ccc(NC(=O)Nc2ccccc2C(F)(F)F)cc1	3	-8%	4µM*
O=C(COc1ccc(Cl)cc1Cl)Nc1ccc2nc3n(c(=O)c2c1)CCCC3	11	10µM*	?
c1ccc2c(c1)OCC(c1csc3ncnc(N4CCCC4)c13)O2 (stereo unspecified)	12	-8%	9%
O=C(CSc1ncccn1)N/N=C/c1ccccc1[N+](=O)[O-]	·	·	-11%
CCCCc1nc2c(c3c1C[C@H](C)OC3)CN(C(=O)C1CC1)CC2	·	-1%	6%[13.5 µM]
Cn1c(SCC(=O)N/N=C/c2cccs2)nc2ccccc21	-1	-7%	2%
CC(=O)OCC1(C)CN(c2ccccc2)N(C(=O)c2ccc(F)cc2)C1=O (stereo unspecified)	·	·	-25%
COc1ccc(/C=N/NS(=O)(=O)c2ccc(F)cc2)cc1COc1cc(F)ccc1[N+](=O)[O-]	·	·	35µM*
CCOC(=O)C1=NOC(C(=O)NN(C)c2ncc(C(F)(F)F)cc2Cl)C1 (stereo unspecified)	·	·	-6%
O=C(c1nn(Cc2ccccc2)c(=O)c2ccccc12)N1CCN(c2ccccn2)CC1	10	-7%	?
SMILES	IMPase inh	HPGD inh	ALDH1A1 inh
C#CCNC(=O)C1=C[C@H](c2ccc(C(F)(F)F)cc2)C[C@H](OCc2ccc(CO)cc2)O1	·	·	28µM*
CN(C)C(=O)c1ccc(-c2nc(-n3ccnc3)c3ccccc3n2)cc1	·	·	1%
COc1ccc(C(=O)Nc2ccc(S(=O)(=O)Nc3nccc(C)n3)cc2)cc1OC	-7	-26%	-8%
COC(=O)c1ccc(C=O)cc1	·	-11%	8.9µM*
COc1ccc(-c2nnn3c2nc(NCc2ccccc2)c2ccccc23)cc1	·	·	3%
COc1cccc(Cn2c(=O)c(C)nc3cnc(OC)nc32)c1	·	·	-3%
CCn1c(C(=O)N2CCCC(C(=O)NCCCc3ccccc3)C2)cc2sccc21 (stereo unspecified)	1	-15%	?
CCOC(=O)CSc1nc(-c2ccc(OC)cc2)ns1	-8[1.84 µM]	35µM*	25µM*
COC(=O)c1cccn(CC(=O)c2ccc(Cl)cc2Cl)c1=O	·	·	-6%
C=Cc1ccccc1C=C	·	-3%	1%
